Results on 6 sequences are retold here after publication PMC11006913.

Substitutions are numbered along the chain they refer to.

What all share (assay): PBM; 200 nM protein, PBS
Holding throughout (settings): dsDNA, one strand shown

The target of test [1] is T1, VENTX (Homo sapiens, UniProt O95231 78-163, R121Q).
T1 sequence: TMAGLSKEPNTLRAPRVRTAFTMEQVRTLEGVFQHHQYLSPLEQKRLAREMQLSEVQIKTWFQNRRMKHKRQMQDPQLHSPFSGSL

In test [2] the target is T2, PAX4 (Homo sapiens, UniProt O43316 9-242, R200K).
T2 sequence: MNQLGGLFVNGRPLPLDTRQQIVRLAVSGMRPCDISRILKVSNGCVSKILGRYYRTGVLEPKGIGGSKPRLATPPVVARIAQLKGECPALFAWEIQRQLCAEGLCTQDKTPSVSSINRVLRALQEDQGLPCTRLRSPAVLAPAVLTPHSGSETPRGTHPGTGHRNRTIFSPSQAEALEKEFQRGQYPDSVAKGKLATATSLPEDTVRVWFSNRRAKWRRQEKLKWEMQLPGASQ

Test [3] has as its target T3, VENTX (Homo sapiens, UniProt O95231 78-163, Y115F).
T3 sequence: T1 sequence with Y38F, Q44R

Test [4] addresses T4, PAX4 (Homo sapiens, UniProt O43316 9-242).
T4 sequence: T2 sequence with K192R

For test [5], the target named is HOXA2 (Homo sapiens, UniProt O43364 129-215, R185T).
HOXA2, sequence (O43364 129-215 R185T): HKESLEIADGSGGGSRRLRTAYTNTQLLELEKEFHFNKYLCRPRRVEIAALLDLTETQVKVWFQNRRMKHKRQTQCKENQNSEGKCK
The target in test [6] is ALX3 (Homo sapiens, UniProt O95076 139-225, N203Q).
ALX3 (Homo sapiens, UniProt O95076 139-225, N203Q), sequence (O95076 139-225 N203Q): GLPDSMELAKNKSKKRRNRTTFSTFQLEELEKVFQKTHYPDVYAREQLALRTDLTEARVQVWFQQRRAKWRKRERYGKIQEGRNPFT
Test [7] addresses T5, PAX4 (Homo sapiens, UniProt O43316 9-242, R200Q).
T5 sequence: T2 sequence with K192Q

For test [8], the target named is T6, PAX4 (Homo sapiens, UniProt O43316 9-242, F177V).
T6 sequence: T2 sequence with F169V, K192R

The target in test [9] is MSX2 (Homo sapiens, UniProt P35548 130-214).
MSX2, sequence (P35548 130-214): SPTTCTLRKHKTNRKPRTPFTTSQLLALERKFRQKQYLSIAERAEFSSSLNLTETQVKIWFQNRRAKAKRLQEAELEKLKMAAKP
Test [10] deals with ALX3 (Homo sapiens, UniProt O95076 139-225).
ALX3 (Homo sapiens, UniProt O95076 139-225), sequence (O95076 139-225): as the sequence (O95076 139-225 N203Q) above, with Q65N counted along it
The target in test [11] is T7, PAX4 (Homo sapiens, UniProt O43316 9-242, F177Y).
T7 sequence: T2 sequence with F169Y, K192R

The target in test [12] is ALX3 (Homo sapiens, UniProt O95076 139-225, L168V).
ALX3 (Homo sapiens, UniProt O95076 139-225, L168V), sequence (O95076 139-225 L168V): as the sequence (O95076 139-225 N203Q) above, with L30V, Q65N counted along it
Test [13] addresses T8, PAX4 (Homo sapiens, UniProt O43316 9-242, R227W).
T8 sequence: T2 sequence with K192R, R219W

Test [14] concerns the target ALX3 (Homo sapiens, UniProt O95076 139-225, N203S).
For test [15], the target named is HOXA4 (Homo sapiens, UniProt Q00056 201-287, W262F).
HOXA4, sequence (Q00056 201-287 W262F): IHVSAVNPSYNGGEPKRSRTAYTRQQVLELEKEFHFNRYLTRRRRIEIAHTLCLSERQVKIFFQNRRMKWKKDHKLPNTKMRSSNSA

ALX3 (Homo sapiens, UniProt O95076 139-225, N203S), sequence (O95076 139-225 N203S): as the sequence (O95076 139-225 N203Q) above, with Q65S counted along it

On to AATTAGCG, for which the binding signal in test [1] is 11.9 upbm affinity estimate (log intensity, higher = more binding, comparable within an allelic series); in test [2] it was 11.8 upbm affinity estimate (log intensity, higher = more binding, comparable within an allelic series); in [3], 11.6 upbm affinity estimate (log intensity, higher = more binding, comparable within an allelic series); in [4] it was 12.4 upbm affinity estimate (log intensity, higher = more binding, comparable within an allelic series); in test [5], 12.6 upbm affinity estimate (log intensity, higher = more binding, comparable within an allelic series); in [6], 8.21 upbm affinity estimate (log intensity, higher = more binding, comparable within an allelic series). Moreover, the binding signal was 12.3 upbm affinity estimate (log intensity, higher = more binding, comparable within an allelic series) in test [7]; 10.4 upbm affinity estimate (log intensity, higher = more binding, comparable within an allelic series) in [8]; 13.5 upbm affinity estimate (log intensity, higher = more binding, comparable within an allelic series) in test [9]; 12.4 upbm affinity estimate (log intensity, higher = more binding, comparable within an allelic series) in [10]; 11 upbm affinity estimate (log intensity, higher = more binding, comparable within an allelic series) in [11]; 9.93 upbm affinity estimate (log intensity, higher = more binding, comparable within an allelic series) in test [12]. The binding signal in test [13] was 11 upbm affinity estimate (log intensity, higher = more binding, comparable within an allelic series); in test [14] it was 8.38 upbm affinity estimate (log intensity, higher = more binding, comparable within an allelic series).
For CAAATTAA, the binding signal is 11.8 upbm affinity estimate (log intensity, higher = more binding, comparable within an allelic series) in test [2]; 12.4 upbm affinity estimate (log intensity, higher = more binding, comparable within an allelic series) in test [4]; 8.38 upbm affinity estimate (log intensity, higher = more binding, comparable within an allelic series) in test [6]; 12.2 upbm affinity estimate (log intensity, higher = more binding, comparable within an allelic series) in test [7]; 10.5 upbm affinity estimate (log intensity, higher = more binding, comparable within an allelic series) in test [8]; 12.4 upbm affinity estimate (log intensity, higher = more binding, comparable within an allelic series) in test [10]. Also, the binding signal in test [11] was 11.1 upbm affinity estimate (log intensity, higher = more binding, comparable within an allelic series); in test [12], 9.81 upbm affinity estimate (log intensity, higher = more binding, comparable within an allelic series); in [13] it was 11 upbm affinity estimate (log intensity, higher = more binding, comparable within an allelic series); in test [14], 8.48 upbm affinity estimate (log intensity, higher = more binding, comparable within an allelic series).
Take AATTAAGA: the binding signal in test [2] was 11.6 upbm affinity estimate (log intensity, higher = more binding, comparable within an allelic series); in [4], 12.2 upbm affinity estimate (log intensity, higher = more binding, comparable within an allelic series); in test [6], 8.44 upbm affinity estimate (log intensity, higher = more binding, comparable within an allelic series); in test [7], 11.9 upbm affinity estimate (log intensity, higher = more binding, comparable within an allelic series); in test [8], 10.5 upbm affinity estimate (log intensity, higher = more binding, comparable within an allelic series); in test [10], 12.4 upbm affinity estimate (log intensity, higher = more binding, comparable within an allelic series). Also, the binding signal in test [11] is 10.9 upbm affinity estimate (log intensity, higher = more binding, comparable within an allelic series); in test [12], 9.95 upbm affinity estimate (log intensity, higher = more binding, comparable within an allelic series); in test [13], 10.8 upbm affinity estimate (log intensity, higher = more binding, comparable within an allelic series); in [15], 11.6 upbm affinity estimate (log intensity, higher = more binding, comparable within an allelic series); in test [14] it was 8.55 upbm affinity estimate (log intensity, higher = more binding, comparable within an allelic series).
For the sequence TAATTGGA, the binding signal was 11.7 upbm affinity estimate (log intensity, higher = more binding, comparable within an allelic series) in test [1]; 12.5 upbm affinity estimate (log intensity, higher = more binding, comparable within an allelic series) in test [5]; 8.38 upbm affinity estimate (log intensity, higher = more binding, comparable within an allelic series) in test [6]; 12 upbm affinity estimate (log intensity, higher = more binding, comparable within an allelic series) in test [7]; 14 upbm affinity estimate (log intensity, higher = more binding, comparable within an allelic series) in test [9]; 12.7 upbm affinity estimate (log intensity, higher = more binding, comparable within an allelic series) in test [10]. Further, the binding signal in [12] was 10.3 upbm affinity estimate (log intensity, higher = more binding, comparable within an allelic series); in [14], 8.55 upbm affinity estimate (log intensity, higher = more binding, comparable within an allelic series).
Turning to CCGAGCGG, the binding signal in test [15] was 9.89 upbm affinity estimate (log intensity, higher = more binding, comparable within an allelic series).
As for CCCAATTA, the binding signal in [1] was 11.7 upbm affinity estimate (log intensity, higher = more binding, comparable within an allelic series); in test [2], 11.6 upbm affinity estimate (log intensity, higher = more binding, comparable within an allelic series); in test [3] it was 11.5 upbm affinity estimate (log intensity, higher = more binding, comparable within an allelic series); in test [4], 12.1 upbm affinity estimate (log intensity, higher = more binding, comparable within an allelic series); in test [5], 12.5 upbm affinity estimate (log intensity, higher = more binding, comparable within an allelic series); in [6], 8.37 upbm affinity estimate (log intensity, higher = more binding, comparable within an allelic series). The binding signal in test [7] was 11.9 upbm affinity estimate (log intensity, higher = more binding, comparable within an allelic series); in [8], 10.4 upbm affinity estimate (log intensity, higher = more binding, comparable within an allelic series); in [9] it was 14 upbm affinity estimate (log intensity, higher = more binding, comparable within an allelic series); in test [10], 12.6 upbm affinity estimate (log intensity, higher = more binding, comparable within an allelic series); in test [11] it was 10.8 upbm affinity estimate (log intensity, higher = more binding, comparable within an allelic series); in test [12] it was 10.2 upbm affinity estimate (log intensity, higher = more binding, comparable within an allelic series). Further, the binding signal in [13] was 10.7 upbm affinity estimate (log intensity, higher = more binding, comparable within an allelic series); in test [14], 8.52 upbm affinity estimate (log intensity, higher = more binding, comparable within an allelic series).
